Drawing on paper PMC9838217, “Structure of SALL4 zinc finger domain reveals link between AT-rich DNA binding and Okihiro syndrome”, this text covers binding signal for 42 sequences.

What all share (experiment): HT-SELEX; high values mean tight binding
Holding throughout (details): protein: recombinant; vector His6-GST; dsDNA, one strand shown

One assay has as its target T1, SALL4 ZFC4 WT (HT-SELEX) (Mus musculus, UniProt Q8BX22 870-940).
T1 sequence: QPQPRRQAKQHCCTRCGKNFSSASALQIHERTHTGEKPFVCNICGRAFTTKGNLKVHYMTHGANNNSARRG
The procedure, abridged:
(§1)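 Purified recombinant mouse SALL4 zinc finger cluster 4 (residues 870–940, 1 µg) and library DNA (1.5 µg first cycle, 200 ng later) were incubated for 10 min at room temperature in 100 µl of 10 mM Tris–HCl pH 7.5, 50 mM NaCl, poly(dI-dC) and DTT. After Ni2+ bead capture and up to 6 triplicate cycles of selection, DNA was MiSeq-sequenced and scanned for 6-mers. Binding signal is the fold change in each canonical k-mer's read fraction relative to the initial random library.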

Assay [1] addresses T2, SALL4 ZFC4 R900W (HT-SELEX) (Mus musculus, UniProt Q8BX22 870-940, R900W).
T2 sequence: T1 sequence with R31W
In short, it runs like this: as §1

Assay [2] concerns the target T3, SALL4 ZFC4 G921D (HT-SELEX) (Mus musculus, UniProt Q8BX22 870-940, G921D).
T3 sequence: T1 sequence with G52D
The procedure, abridged: as §1

Numbering of substitutions follows the chain as printed.

With CGAGAA, the binding signal with SALL4 ZFC4 WT (HT-SELEX) was 0.725 ± 0.0428 fold-change vs cycle 0; in assay [1], 0.818 ± 0.0294 fold-change vs cycle 0; in assay [2], 0.857 ± 0.0383 fold-change vs cycle 0.
As to AAACCA, the binding signal amounted to 1.14 ± 0.0582 fold-change vs cycle 0 with SALL4 ZFC4 WT (HT-SELEX), 1.23 ± 0.0362 fold-change vs cycle 0 in assay [1] and 1.24 ± 0.0488 fold-change vs cycle 0 in assay [2].
On the same counts, the results for AGTAAG are 1.58 ± 0.0246 fold-change vs cycle 0, 1.73 ± 0.024 fold-change vs cycle 0 and 1.53 ± 0.116 fold-change vs cycle 0.
Turning to GGTCAA, the binding signal is 0.661 ± 0.0198 fold-change vs cycle 0 with SALL4 ZFC4 WT (HT-SELEX), 0.78 ± 0.0273 fold-change vs cycle 0 in assay [1] and 0.867 ± 0.0299 fold-change vs cycle 0 in assay [2].
Take ACACCC: the results for the binding signal (in the assay with SALL4 ZFC4 WT (HT-SELEX); in assay [1]; in assay [2]) were 0.416 ± 0.0284 fold-change vs cycle 0, 0.506 ± 0.0389 fold-change vs cycle 0 and 0.581 ± 0.0534 fold-change vs cycle 0, respectively.
TACAAA: the binding signal is 1.84 ± 0.0971 fold-change vs cycle 0 with SALL4 ZFC4 WT (HT-SELEX), 1.82 ± 0.0757 fold-change vs cycle 0 in assay [1] and 1.67 ± 0.0747 fold-change vs cycle 0 in assay [2].
On the same counts, the results for TATAGA are 2.35 ± 0.163 fold-change vs cycle 0, 2.02 ± 0.132 fold-change vs cycle 0 and 1.81 ± 0.192 fold-change vs cycle 0.
On the same counts, the results for AAAAAA are 2.68 ± 0.235 fold-change vs cycle 0, 1.98 ± 0.146 fold-change vs cycle 0 and 1.76 ± 0.185 fold-change vs cycle 0.
With CCCAAA, the binding signal with SALL4 ZFC4 WT (HT-SELEX) was determined as 0.588 ± 0.013 fold-change vs cycle 0; in assay [1], 0.653 ± 0.0116 fold-change vs cycle 0; in assay [2], 0.729 ± 0.0699 fold-change vs cycle 0.
On to CCGTAC, for which the values for the binding signal (with SALL4 ZFC4 WT (HT-SELEX); in assay [1]; in assay [2]) were 0.377 ± 0.0221 fold-change vs cycle 0, 0.458 ± 0.015 fold-change vs cycle 0 and 0.544 ± 0.0408 fold-change vs cycle 0, respectively.
Turning to GAGTAA, the figures for the binding signal (with SALL4 ZFC4 WT (HT-SELEX); in assay [1]; in assay [2]) were 1.45 ± 0.0607 fold-change vs cycle 0, 1.57 ± 0.0835 fold-change vs cycle 0 and 1.43 ± 0.106 fold-change vs cycle 0, respectively.
On the same counts, the results for AGCCAT are 0.592 ± 0.0288 fold-change vs cycle 0, 0.664 ± 0.00758 fold-change vs cycle 0 and 0.778 ± 0.0611 fold-change vs cycle 0.
On the same counts, the results for AGCAAC are 0.642 ± 0.0202 fold-change vs cycle 0, 0.736 ± 0.0162 fold-change vs cycle 0 and 0.849 ± 0.0333 fold-change vs cycle 0.
With GCATAC, the binding signal with SALL4 ZFC4 WT (HT-SELEX) was 0.665 ± 0.00696 fold-change vs cycle 0; in assay [1], 0.738 ± 0.0335 fold-change vs cycle 0; in assay [2], 0.819 ± 0.0421 fold-change vs cycle 0.
On the same counts, the results for AATGCG are 0.428 ± 0.0345 fold-change vs cycle 0, 0.473 ± 0.0206 fold-change vs cycle 0 and 0.61 ± 0.0401 fold-change vs cycle 0.
In the case of TAAACA, the figures for the binding signal (in the assay with SALL4 ZFC4 WT (HT-SELEX); in assay [1]; in assay [2]) were 1.9 ± 0.127 fold-change vs cycle 0, 1.91 ± 0.125 fold-change vs cycle 0 and 1.73 ± 0.187 fold-change vs cycle 0, respectively.
Consider AGAGAT, for which the binding signal came out at 1.51 ± 0.0705 fold-change vs cycle 0 with SALL4 ZFC4 WT (HT-SELEX), 1.65 ± 0.139 fold-change vs cycle 0 in assay [1] and 1.53 ± 0.135 fold-change vs cycle 0 in assay [2].
For TGGCAA, the binding signal with SALL4 ZFC4 WT (HT-SELEX) is 0.479 ± 0.0154 fold-change vs cycle 0; in assay [1], 0.535 ± 0.0186 fold-change vs cycle 0; in assay [2] it was 0.673 ± 0.0414 fold-change vs cycle 0.
Regarding CGTACG, the binding signal in the assay with SALL4 ZFC4 WT (HT-SELEX) amounted to 0.303 ± 0.0125 fold-change vs cycle 0; in assay [1], 0.389 ± 0.029 fold-change vs cycle 0; in assay [2], 0.481 ± 0.0656 fold-change vs cycle 0.
On the same counts, the results for ATGTCA are 1.23 ± 0.0617 fold-change vs cycle 0, 1.34 ± 0.0399 fold-change vs cycle 0 and 1.32 ± 0.0617 fold-change vs cycle 0.
On the same counts, the results for GTCAAA are 0.9908 ± 0.00315 fold-change vs cycle 0, 1.12 ± 0.0182 fold-change vs cycle 0 and 1.13 ± 0.0122 fold-change vs cycle 0.
On to AAATAC, for which the binding signal was 1.75 ± 0.12 fold-change vs cycle 0 in the assay with SALL4 ZFC4 WT (HT-SELEX), 1.68 ± 0.0912 fold-change vs cycle 0 in assay [1] and 1.59 ± 0.0866 fold-change vs cycle 0 in assay [2].
On the same counts, the results for CCATGG are 0.445 ± 0.023 fold-change vs cycle 0, 0.524 ± 0.00825 fold-change vs cycle 0 and 0.622 ± 0.0615 fold-change vs cycle 0.
On the same counts, the results for AAAATG are 1.68 ± 0.0946 fold-change vs cycle 0, 1.56 ± 0.0588 fold-change vs cycle 0 and 1.46 ± 0.0958 fold-change vs cycle 0.
Take GGTTAC: the binding signal was 0.891 ± 0.0455 fold-change vs cycle 0 with SALL4 ZFC4 WT (HT-SELEX), 1.05 ± 0.0396 fold-change vs cycle 0 in assay [1] and 1.01 ± 0.0443 fold-change vs cycle 0 in assay [2].
As for GAGTGA, the binding signal in the assay with SALL4 ZFC4 WT (HT-SELEX) was found to be 0.906 ± 0.0342 fold-change vs cycle 0; in assay [1] it was 1.02 ± 0.0645 fold-change vs cycle 0; in assay [2], 1.05 ± 0.0602 fold-change vs cycle 0.
On the same counts, the results for ACAGCA are 0.623 ± 0.0211 fold-change vs cycle 0, 0.694 ± 0.0191 fold-change vs cycle 0 and 0.793 ± 0.0143 fold-change vs cycle 0.
On to GGGGAA, for which the figures for the binding signal (with SALL4 ZFC4 WT (HT-SELEX); in assay [1]; in assay [2]) were 0.462 ± 0.0251 fold-change vs cycle 0, 0.532 ± 0.0365 fold-change vs cycle 0 and 0.614 ± 0.0545 fold-change vs cycle 0, respectively.
As for ATGCTC, the results for the binding signal (with SALL4 ZFC4 WT (HT-SELEX); in assay [1]; in assay [2]) were 0.663 ± 0.0343 fold-change vs cycle 0, 0.754 ± 0.0376 fold-change vs cycle 0 and 0.845 ± 0.0337 fold-change vs cycle 0, respectively.
On the same counts, the results for ATAGGC are 0.52 ± 0.0405 fold-change vs cycle 0, 0.585 ± 0.0153 fold-change vs cycle 0 and 0.733 ± 0.0725 fold-change vs cycle 0.
On the same counts, the results for TTGCAA are 1.13 ± 0.0202 fold-change vs cycle 0, 1.09 ± 0.0477 fold-change vs cycle 0 and 1.146 ± 0.00914 fold-change vs cycle 0.
On the same counts, the results for ATCCTA are 1.48 ± 0.0397 fold-change vs cycle 0, 1.6 ± 0.0899 fold-change vs cycle 0 and 1.46 ± 0.117 fold-change vs cycle 0.
Take GAGGTA: the figures for the binding signal (with SALL4 ZFC4 WT (HT-SELEX); in assay [1]; in assay [2]) were 0.857 ± 0.032 fold-change vs cycle 0, 0.988 ± 0.0197 fold-change vs cycle 0 and 0.996 ± 0.0208 fold-change vs cycle 0, respectively.
For GATAAC, the values for the binding signal (with SALL4 ZFC4 WT (HT-SELEX); in assay [1]; in assay [2]) were 1.49 ± 0.117 fold-change vs cycle 0, 1.52 ± 0.136 fold-change vs cycle 0 and 1.44 ± 0.166 fold-change vs cycle 0, respectively.
On the same counts, the results for AACCTA are 1.37 ± 0.0609 fold-change vs cycle 0, 1.47 ± 0.0701 fold-change vs cycle 0 and 1.4 ± 0.0994 fold-change vs cycle 0.
As for CCTTCG, the binding signal worked out at 0.394 ± 0.0327 fold-change vs cycle 0 with SALL4 ZFC4 WT (HT-SELEX), 0.487 ± 0.0246 fold-change vs cycle 0 in assay [1] and 0.582 ± 0.0265 fold-change vs cycle 0 in assay [2].
On the same counts, the results for TCAAGA are 1.32 ± 0.0482 fold-change vs cycle 0, 1.49 ± 0.0445 fold-change vs cycle 0 and 1.4 ± 0.0701 fold-change vs cycle 0.
For the sequence CACACG, the binding signal with SALL4 ZFC4 WT (HT-SELEX) was 0.405 ± 0.0118 fold-change vs cycle 0; in assay [1], 0.525 ± 0.0166 fold-change vs cycle 0; in assay [2] it was 0.649 ± 0.0779 fold-change vs cycle 0.
In the case of AATTTA, the binding signal was 2.91 ± 0.251 fold-change vs cycle 0 with SALL4 ZFC4 WT (HT-SELEX), 2.35 ± 0.145 fold-change vs cycle 0 in assay [1] and 2.04 ± 0.225 fold-change vs cycle 0 in assay [2].
On the same counts, the results for TAGACA are 1.18 ± 0.0561 fold-change vs cycle 0, 1.3 ± 0.0829 fold-change vs cycle 0 and 1.28 ± 0.0805 fold-change vs cycle 0.
For CTCAAG, the figures for the binding signal (with SALL4 ZFC4 WT (HT-SELEX); in assay [1]; in assay [2]) were 0.858 ± 0.0354 fold-change vs cycle 0, 1.02 ± 0.032 fold-change vs cycle 0 and 1.04 ± 0.0506 fold-change vs cycle 0, respectively.
On the same counts, the results for AGGCAA are 0.538 ± 0.0205 fold-change vs cycle 0, 0.6566 ± 0.00197 fold-change vs cycle 0 and 0.754 ± 0.0411 fold-change vs cycle 0.
